Experimental data as given in PubChem BioAssay AID624496 (National Center for Advancing Translational Sciences (NCATS), 2012).
Records with an inconclusive call do not appear. Active and inactive are the calls of the source. The call rests on the fitted dose curve; in most records, active means well fitted inhibition curve with a large enough effect; inconclusive means small, poorly fitted or top-dose-only effect, or another doubt; inactive means no such curve, though single readings can be large or run the other way.

Molecular target: D(2) dopamine receptor (Homo sapiens) (UniProt P14416)
Sequence (P14416 whole entry, looked up): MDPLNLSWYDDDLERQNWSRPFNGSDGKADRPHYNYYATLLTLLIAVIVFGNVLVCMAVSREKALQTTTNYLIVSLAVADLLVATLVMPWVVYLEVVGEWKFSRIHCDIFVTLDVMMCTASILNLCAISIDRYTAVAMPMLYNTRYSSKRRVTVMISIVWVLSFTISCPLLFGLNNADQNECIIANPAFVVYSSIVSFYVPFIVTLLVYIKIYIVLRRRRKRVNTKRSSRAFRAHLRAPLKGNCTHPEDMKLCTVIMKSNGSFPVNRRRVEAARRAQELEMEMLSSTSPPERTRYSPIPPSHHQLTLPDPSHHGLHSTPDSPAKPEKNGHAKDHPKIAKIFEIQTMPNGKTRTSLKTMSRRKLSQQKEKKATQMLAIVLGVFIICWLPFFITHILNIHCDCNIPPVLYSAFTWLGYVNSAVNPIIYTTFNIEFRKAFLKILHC
Assay: HTS Assay for Allosteric Antagonists of the Human D2 Dopamine Receptor: SAR in Primary Assay.
Settings: HEK293 T-REx D2 cells, calcium flux, dopamine EC80 antagonism; activity, negative = inhibition: at 41.8 µM (top of the series) unless noted
From the text: Dopamine receptors (DARs) are involved in the etiology and/or therapy of a number of neuropsychiatric and endocrine disorders. For instance, all receptor-based antiparkinsonian drugs work via stimulating the D2 DAR subtype whereas all FDA-approved antipsychotic agents are antagonists of this receptor. […] There are three different types of allosteric modulators that we are seeking, two of which will stimulate or augment receptor signaling, allosteric agonists and potentiators, while the third, allosteric antagonists, will attenuate receptor signaling. The present project is looking for compound antagonism after an EC80 addition of dopamine by tracking calcium flux in a […], inducible Hek293 Trex D2 cell line, which act through an allosteric site. NIH Chemical Genomics Center [NCGC] NIH Molecular Libraries Probe Centers Network [MLPCN] MLPCN Grant: NS064831 Assay Submitter (PI): David Sibley
Freshly passaged cells are plated in 1536 well black, clear bottom plates at a density of 4000 cells/well in 3 ul of complete media containing 1x tetracycline inducer. After an overnight incubation at 30 deg C in 5% CO2, cells are loaded with 2 ul of the no wash Calcium Assay Kit (ABD Bioquest) and incubated at room temperature for 30 to 90 minutes. Agonist read: A 10 cycle (1 second/cycle) baseline measurement is taken and then the FDSS online 1536 pintool delivers 23 nl of compound library (as well as dopamine controls) to the plate. The plate is measured for kinetically at 1 cycle/sec for 180 seconds. Following the 180 second read, 1 ul of an EC80 (negative modulation assay) is delivered by an onboard pipette head. Measurements are taken kinetically for an additional 180 seconds.

Row | Structure (SMILES) | activity, negative = inhibition | Potency
1 | COc1ccc(CNC(=O)c2ccc3c(c2)C(=O)c2ccccc2C3=O)cc1 | -113% | 
2 | COc1ccc(CNC(=O)c2cccc(N3C(=O)c4ccccc4C3=O)c2)cc1 | -114% | 
3 | CN1C(=O)c2ccccc2S(=O)c2ccc(C(=O)NCCc3cccs3)cc21 (stereo unspecified) |  | 88.7 nM (active)
4 | CN1C(=O)c2ccccc2S(=O)c2ccc(C(=O)NCc3ccc(Cl)cc3)cc21 (stereo unspecified) |  | 353 nM (active)
5 | CN1C(=O)c2ccccc2[S@](=O)c2ccc(C(=O)NCCc3cccs3)cc21 |  | 280 nM (active)
6 | CN1C(=O)c2ccccc2S(=O)c2ccc(C(=O)NCCN3CCCC3)cc21 (stereo unspecified) |  | 280 nM (active)
7 | COc1ccc(CNC(=O)c2ccc3c(c2)NC(=O)c2ccccc2S3=O)cc1 (stereo unspecified) |  | 141 nM (active)
8 | CCN1C(=O)c2ccccc2S(=O)c2ccc(C(=O)Nc3ccccc3)cc21 (stereo unspecified) |  | 141 nM (active)
9 | CN1C(=O)c2ccccc2S(=O)c2ccc(C(=O)NCc3ccccc3)cc21 (stereo unspecified) |  | 560 nM (active)
10 | CCN1C(=O)c2ccccc2S(=O)c2ccc(C(=O)NCc3ccc(C)cc3)cc21 (stereo unspecified) | 5.87% [at 4.65 µM] | 
11 | CCN1C(=O)c2ccccc2S(=O)c2ccc(NC(=O)Cc3ccc(F)cc3)cc21 (stereo unspecified) |  | 223 nM (active)
